In PubChem BioAssay (NCATS):
Several values for one entry are separate records, joined by “and”; a condition that tells them apart may be missing. Equal values may be shown once. Records with an inconclusive call do not appear. Where a call stands in place of a potency, no number is given. Activity calls are given as the source filed them. Unless noted, calls follow the shape of the dose curve; as a rule, active = well fitted curve in the direction sought with a large enough effect; inconclusive = small, poorly fitted or top-dose-only effect, or another doubt; inactive = no such curve, though single readings can be large; an effect the other way counts as inactive or inconclusive.

What was measured:
[1] = molecular target: Arylsulfatase A (Homo sapiens) (UniProt P15289); assay: qHTS screen for enhancers of Arylsulfatase A (ASA1): LOPAC Validation Assay (AID 720538)
Outline: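 Read-out: fluorescence at Ex=525/Em=598 nm after 1N NaOH final stop. Patient fibroblasts carrying ASA-I179S had 48h compound exposure, then 14h room-temperature pNCS hydrolysis (0.5mM final) in lysis buffer. Signal increase = enhanced activity.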

[2] = qHTS for compounds that reverse cellular toxicity of Amyloid beta (A-beta) peptide in yeast: LOPAC Validation Assay (AID 720559)
Outline: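 OD600 growth readout after 48 hr at 30 C; A-beta-toxic yeast plus pinned compounds in medium. Normalization: DMSO = negative, equimolar FeCl3 + clioquinol = positive.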

[3] = qHTS for Activators of Parkin Expression: LOPAC Validation Assay (NLuc Reporter) (AID 720572)
Outline: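 NLuc signal, read 10 min after reagent and following a prior FLuc read, is normalized to DMSO (0) and positive controls (100%). Cells: neuronal Parkin-promoter coincidence reporter line; compounds tested 7-point, 24 h, 37 C, 5% CO2.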

[4] = qHTS for Activators of Parkin Expression: LOPAC Validation Assay (FLuc Reporter) (AID 720573)
Outline: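 FLuc luminescence read-out from a neuronal line expressing a Parkin-promoter-driven coincidence reporter. Cells treated 24 h at 37 C, 5% CO2 with compounds at 7 concentrations; signal increase normalized to DMSO and positive control.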

[5] = molecular target: T1, Hexokinase-4 (Homo sapiens) + Glucokinase regulatory protein (Homo sapiens) (UniProt P35557+Q14397); assay: qHTS assay for inhibitors of recombinant human GCK-GKRP interaction: Diaphorase-coupled assay (AID 743205)
Outline: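 Resorufin fluorescence (525/590 nm), read each minute over 30 min, reports GCK activity coupled via G6PDH and diaphorase. Reaction: 10 nM GST-GCK, 10 nM FLAG-GKRP, 5 mM glucose, 0.4 mM ATP, 0.15 mM NADP+, 0.1 mM resazurin.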

[6] = molecular target: T1, Hexokinase-4 (Homo sapiens) + Glucokinase regulatory protein (Homo sapiens); assay: qHTS assay for inhibitors of recombinant human GCK-GKRP interaction: ADP-Glo assay (AID 743206)
Outline: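 Pin-transferred compounds meet a 15 nM GST-GCK/15 nM FLAG-GKRP/2 uM S6P mix (dispense concentrations). ATP is then added to 0.4 mM final with 5 mM glucose, and the reaction runs 60 min at room temperature. ADP is quantified luminescently.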

[7] = molecular target: T1, Hexokinase-4 (Homo sapiens) + Glucokinase regulatory protein (Homo sapiens); assay: qHTS assay for inhibitors of recombinant human GCK-GKRP interaction: HTRF assay (AID 743207)
Outline: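 HTRF read-out (ex 320 nm; 615/665 nm emission) after 60 min RT equilibration of 5 nM GST-GCK, 5 nM FLAG-GKRP, 2 uM S6P, compound and anti-FLAG/anti-GST detection antibodies; signal normalized between DMSO wells with and without GCK.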

[8] = qHTS Assay for Identifying Gametocytocidal Compounds (AID 743244); also: potency is read from the fitted curve at half-maximal effect;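 as to max response: actives lower the fluorescent signal which means gametocytes are killed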; conditions: P. falciparum 3D7 stage III-V gametocytes, alamarBlue, 72 h; max response: stronger effect = lower value
Outline: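 In this qHTS viability screen, late-stage 3D7 gametocytes are incubated with compound for 72 h, then with alamarBlue for 24 h; reduced resorufin fluorescence marks killing.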

[9] = qHTS profiling of the MIPE4 collection as inhibitors of Plasmodium falciparum (DD2) proliferation (AID 743345; call rule not given here); conditions: P. falciparum Dd2 in erythrocytes, SYBR Green DNA, 72 h; at 28.5 µM (top of the series) unless noted
Outline: (§1)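 Parasite DNA was quantified by SYBR Green I fluorescence (ex 485, em 535 nm) after overnight lysis in saponin/Triton buffer at room temperature. Cultures at 0.3% parasitemia and 2.5% hematocrit were first exposed to compound for 72 h at 37 C; signals were normalised to artemisinin (0.29 uM) and vehicle wells.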

[10] = qHTS profiling of the MIPE4 collection as inhibitors of Plasmodium falciparum (DD2) proliferation (Rep 2) (AID 743346; call rule not given here); conditions: P. falciparum Dd2 in erythrocytes, SYBR Green DNA, 72 h; at 28.5 µM (top of the series) unless noted
Outline: as §1

[11] = qHTS profiling of the MIPE4 collection as inhibitors of Plasmodium falciparum (3D7) proliferation (AID 743344; call rule not given here); conditions: P. falciparum 3D7 in erythrocytes, SYBR Green DNA fluorescence, 72 h; at 28.5 µM (top of the series) unless noted
Outline: as §1

[12] = qHTS assay for small molecule agonists of the antioxidant response element (ARE) signaling pathway measured by Nrf2-dependant transcriptional activity (AID 720636; active = well fitted curve in the direction sought with a large enough effect in the repeat runs; an effect the other way counts as inactive or inconclusive;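 also: HepG2 cells with an ARE-driven luciferase reporter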)
Outline: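 Reporter gene assay, HepG2 ARE-luc: 16 hr compound, 37 C, 5% CO2; read-out luciferase luminescence.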

[13] = qHTS assay for small molecule agonists of the antioxidant response element (ARE) signaling pathway measured by Nrf2-dependant transcriptional activity - cell viability counter screen (AID 720653; active = well fitted curve in the direction sought with a large enough effect in the repeat runs; an effect the other way counts as inactive or inconclusive); conditions: ARE-bla HepG2 viability, CellTiter-Glo ATP luminescence, 16 h; max response: stronger effect = lower value
Outline: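 ARE-bla HepG2 cells treated with compounds for 16 h at 37C; this counter screen measures viability as intracellular ATP by CellTiter-Glo luminescence after 30 min at room temperature.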

[14] = qHTS assay for cell viability of the p53RE-bla HCT-116 cell line (AID 743292); also: nearly all actives have a fitted effect of over 55% in size
Outline: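 Readout: CellTiter-Glo luminescence after 30 min RT. Treatment: compounds in DMSO, 16 h, 37 C. Cells: CellSensor p53RE-bla HCT-116, 4,000/well, preincubated 5 h.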

[15] = qHTS assay for small molecule antagonists of the retinoid-related orphan receptor gamma (ROR-gamma) signaling pathway - cell viability counter screen (AID 720652; active = well fitted curve in the direction sought with a large enough effect in the repeat runs; an effect the other way counts as inactive or inconclusive;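 also: CHO reporter cells with doxycycline-induced ROR-gamma expression; compound exposure lasted 16 hr before ATP read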)
Outline: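 CHO RORE-LUC/TET-ROR line, 1,000 cells/well, 37 C 5% CO2 5 hr; cpd or DMSO + doxycycline induction, 16 hr. CellTiter-Glo, 30 min RT, luminescence = ATP content.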

T1 sequence (P35557 whole entry, looked up): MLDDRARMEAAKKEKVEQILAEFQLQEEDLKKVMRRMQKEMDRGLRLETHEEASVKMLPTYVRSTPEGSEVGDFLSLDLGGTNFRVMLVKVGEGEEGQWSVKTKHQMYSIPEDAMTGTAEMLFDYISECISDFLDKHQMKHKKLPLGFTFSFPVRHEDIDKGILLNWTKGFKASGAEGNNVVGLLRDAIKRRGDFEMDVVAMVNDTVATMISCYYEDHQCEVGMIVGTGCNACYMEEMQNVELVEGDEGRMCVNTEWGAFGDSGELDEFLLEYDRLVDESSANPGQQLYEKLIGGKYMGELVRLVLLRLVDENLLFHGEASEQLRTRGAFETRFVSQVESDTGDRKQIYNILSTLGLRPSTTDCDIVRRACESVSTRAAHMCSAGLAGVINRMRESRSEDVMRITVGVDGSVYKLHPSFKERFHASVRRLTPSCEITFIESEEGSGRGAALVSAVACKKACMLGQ
T1 sequence (Q14397 whole entry, looked up): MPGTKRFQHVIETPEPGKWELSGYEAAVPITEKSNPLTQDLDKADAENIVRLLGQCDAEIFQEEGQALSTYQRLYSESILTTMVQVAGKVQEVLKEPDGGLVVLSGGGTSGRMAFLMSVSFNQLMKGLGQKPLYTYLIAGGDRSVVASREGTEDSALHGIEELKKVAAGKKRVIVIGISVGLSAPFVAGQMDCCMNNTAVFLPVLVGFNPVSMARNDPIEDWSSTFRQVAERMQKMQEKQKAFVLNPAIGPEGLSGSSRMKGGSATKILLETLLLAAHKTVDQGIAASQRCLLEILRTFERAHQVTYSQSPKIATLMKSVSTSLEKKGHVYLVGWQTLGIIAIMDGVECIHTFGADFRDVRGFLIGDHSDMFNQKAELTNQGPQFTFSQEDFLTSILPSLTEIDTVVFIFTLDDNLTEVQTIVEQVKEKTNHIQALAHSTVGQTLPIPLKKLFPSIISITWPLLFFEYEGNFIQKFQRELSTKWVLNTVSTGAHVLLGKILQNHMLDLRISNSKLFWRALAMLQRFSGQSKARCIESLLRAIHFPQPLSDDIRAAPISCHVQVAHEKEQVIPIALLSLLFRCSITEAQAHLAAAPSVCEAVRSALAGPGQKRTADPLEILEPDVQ
Chain of Arylsulfatase A (Homo sapiens) (P15289 whole entry, looked up): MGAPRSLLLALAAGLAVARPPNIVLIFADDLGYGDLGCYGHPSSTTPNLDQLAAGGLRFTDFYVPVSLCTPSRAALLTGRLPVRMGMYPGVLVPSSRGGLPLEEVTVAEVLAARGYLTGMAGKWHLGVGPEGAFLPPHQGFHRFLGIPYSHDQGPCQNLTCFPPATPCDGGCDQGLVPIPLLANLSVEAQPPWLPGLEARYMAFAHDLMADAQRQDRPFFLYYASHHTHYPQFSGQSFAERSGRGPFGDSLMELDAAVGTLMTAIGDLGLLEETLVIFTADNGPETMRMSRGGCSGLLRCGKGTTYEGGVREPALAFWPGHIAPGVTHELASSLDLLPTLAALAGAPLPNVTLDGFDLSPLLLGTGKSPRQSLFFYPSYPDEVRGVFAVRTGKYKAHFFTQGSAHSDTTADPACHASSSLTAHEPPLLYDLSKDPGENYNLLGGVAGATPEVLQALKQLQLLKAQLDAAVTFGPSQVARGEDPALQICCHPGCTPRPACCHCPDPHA

Structure (SMILES) | Potency [1] | outcome [2] | outcome [3] | Potency [4] | Potency [5] | Potency [6] | Potency [7] | max response [8] | parasite growth remaining, % of DMSO control (lower = more inhibition) [9] | parasite growth, % of control (lower = inhibition) [10] | parasite growth, % of DMSO control [11] | outcome [12] | max response [13] | Potency [14] | Potency [8] | Potency [15]
Nc1nc2c(ncn2COC(CO)CO)c(=O)[nH]1 | inactive | inactive | inactive | inactive | inactive | inactive | inactive | -13.4% (inactive) and 3.21% (inactive) | 92.5% | 84.9% | – | – | – | – | – | –
COC(=O)Nc1nc2ccc(C(=O)c3cccs3)cc2[nH]1 | inactive | inactive | inactive | inactive | inactive | inactive | inactive | 22.4% (inactive) and 23.7% (inactive) | 93.5% | 91.6% | – | – | – | – | – | –
NC(=O)NO | inactive | – | inactive | inactive | inactive | inactive | inactive | -4.54% (inactive) and 19.4% (inactive) | 97.5% | 95.5% | 93.9% | – | – | – | – | –
CCc1cccc2c3c([nH]c12)C(CC)(CC(=O)O)OCC3 (centres undefined) | inactive | inactive | inactive | inactive | inactive | inactive | inactive | 10.8% (inactive) and -5.14% (inactive) | 86% | 85% | – | – | – | – | – | –
NC12CC3CC(CC(C3)C1)C2 | inactive | – | inactive | inactive | inactive | inactive | inactive | -8.46% (inactive) | 72% | 25.9% | 11.2% | – | – | – | – | –
CCOC(=O)C(C)(C)Oc1ccc(Cl)cc1 | inactive | – | inactive | inactive | inactive | inactive | inactive | 9.62% (inactive) and 0.495% (inactive) | 103% | 78% | – | inactive | -4.42% (inactive) | inactive | – | –
Cc1cnc(C(=O)NCCc2ccc(S(=O)(=O)NC(=O)NC3CCCCC3)cc2)cn1 | inactive | – | inactive | inactive | inactive | inactive | inactive | 32.6% (inactive) and 12.5% (inactive) | 12.7% | 9.38% | 7.98% | – | – | – | – | –
COc1ccccc1N1CCN(CC(O)COc2cccc3ccccc23)CC1 (centres undefined) | inactive | – | inactive | inactive | inactive | inactive | inactive | 7.63% (inactive) and 7.03% (inactive) | 98.8% | 65.8% | – | – | – | – | – | –
COc1nc(C)nc(Cl)c1NC1=NCCN1 | inactive | inactive | inactive | inactive | inactive | inactive | inactive | 0.253% (inactive) and 33% (inactive) | 89.9% | 92.6% | – | – | – | – | – | –
COc1cc2nc(N3CCN(C(=O)C4COc5ccccc5O4)CC3)nc(N)c2cc1OC (centres undefined) | inactive | inactive | inactive | inactive | inactive | inactive | inactive | 2.28% (inactive) | 9.25% | 11.1% | – | – | – | – | – | –
CN1CCN(C2=Nc3cc(Cl)ccc3Nc3ccccc32)CC1 | inactive | inactive | inactive | inactive | – | – | – | -2.07% (inactive) and 20.9% (inactive) | – | – | – | – | – | – | – | –
CC12CC3CC(C)(C1)CC(N)(C3)C2 | inactive | – | inactive | inactive | inactive | inactive | inactive | 12.5% (inactive) | 23.6% | 122% | 176% | – | – | – | – | –
OCCN(CCO)c1nc(N2CCCCC2)c2nc(N(CCO)CCO)nc(N3CCCCC3)c2n1 | inactive | inactive | – | – | – | – | – | 7.4% (inactive) | – | 36.9% | – | – | – | – | – | –
CC1COc2c(N3CCN(C)CC3)c(F)cc3c(=O)c(C(=O)O)cn1c23 (centres undefined) | inactive | – | inactive | inactive | inactive | inactive | inactive | 18.2% (inactive) and 27.4% (inactive) | 84.7% | 76.4% | – | – | – | – | – | –
CN1C(C(=O)Nc2ccccn2)=C(O)c2ccccc2S1(=O)=O | inactive | inactive | – | inactive | inactive | inactive | inactive | -1.29% (inactive) and 1.85% (inactive) | 88.2% | 136% | – | – | – | – | – | –
CC(C(=O)O)c1cccc(C(=O)c2ccccc2)c1 (centres undefined) | inactive | inactive | inactive | inactive | – | – | – | 3.48% (inactive) and 27.8% (inactive) | – | – | – | – | – | – | – | –
CN(C)CCC=C1c2ccccc2C=Cc2ccccc21 | inactive | – | inactive | inactive | inactive | inactive | inactive | – | 62.8% | 42.4% | 58.1% | – | – | – | 10 µM (active) | –
COc1cc2c(c(OC)c1OC)-c1ccc(OC)c(=O)cc1[C@@H](NC(C)=O)CC2 | inactive | – | inactive | inactive | inactive | inactive | inactive | -10.9% (inactive) and -1.99% (inactive) | – | – | – | inactive | -19.8% (inactive) and 13.5% (inactive) and -10.8% (inactive) | inactive | – | inactive
O=C1Cc2cc(CCN3CCN(c4nsc5ccccc45)CC3)c(Cl)cc2N1 | inactive | – | inactive | inactive | inactive | inactive | inactive | -0.117% (inactive) and 9.6% (inactive) | 21.2% | 20.5% | – | – | – | – | – | –
CC#C[C@]1(O)CC[C@H]2[C@@H]3CCC4=CC(=O)CCC4=C3[C@@H](c3ccc(N(C)C)cc3)C[C@@]21C | inactive | – | inactive | inactive | inactive | inactive | inactive | – | 45.8% | 11.9% | – | inactive | -29.2% (inactive) | inactive | – | –
